NS1 inh: blocks influenza NS1 protein function; 270,000 compounds, 0.4% hits; Potency, µM (series often up to 46.1 µM); calls by dose curve; further: actives are rising curves; nearly all actives have a fitted effect of over 50% in size
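S. cerevisiae expressing influenza A NS1, grown in glucose, washed, then diluted 1:100 into pH 6.0 -URA galactose medium with 23 nl compound. Growth recovery read as OD600; NS1-free strain serves as control.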
CHX counter: counter-screen hit for Shiga toxin inhibitors, cycloheximide. cell reporter, cycloheximide protein synthesis inhibition counterscreen. max response, %. 300,000 compounds, 12% hits; in the data active means max response mostly above about 13%, no sharp cut-off; inactive means mostly below about 14%; further: read at 38.3 µM for the half of the compounds with a filed dose
Pf growth 96h: P. falciparum growth inhibition at 96 hour, primary screen for plastid delayed-death inhibitors; P. falciparum luciferase reporter growth, 96 h; Potency, µM (top dose mostly 28.7 µM), actives largely listed as inhibitors; 320,000 compounds, 6.9% hits
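Readout is luminescence from an integrated firefly luciferase in P. falciparum. Red cells, 2% hematocrit and 0.05% parasitemia final, were cultured with compound through two parasite generations (96 hours) at 37 C, 5% CO2.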
Pf growth 48h: inhibits P. falciparum growth in the first generation, 48 h; AID 504832; 310,000 compounds, 5.9% hits; Potency, µM (top dose mostly 28.7 µM), hits mostly inhibitors; P. falciparum luciferase growth in erythrocytes, 48 h
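Parasite viability was followed by luminescence of a genomically integrated firefly luciferase. Cultures held 0.1% parasitemia at 2% hematocrit (final), incubated under 5% CO2 at 37 C.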
SARS PLP yeast: SARS-CoV PLP inhibition in yeast | S. cerevisiae expressing SARS-CoV PLpro, growth rescue | Potency, µM (highest dose often 32.9 µM), most hits filed as activators | 330,000 compounds, 0.19% hits | AID 485353; calls by dose curve; further: nearly all actives have a fitted effect of over 55% in size
Shiga toxin inh: inhibitors of Shiga toxin in Vero cells; Vero cells, Shiga toxin protein synthesis inhibition reporter; inhibition, % at 38.7 µM; 290,000 compounds, 9.2% hits; AID 2315; in the data active means inhibition mostly above about 28%, no sharp cut-off; inactive means mostly below about 43%
Large screens that a line does not name were inactive; ! = a repeat was not active. Most compounds without a hit are left out; they make up all but 21% or so of the library. Unless noted, the call rests on the fitted dose curve; in most records, active means well fitted inhibition curve with a large enough effect; inconclusive means small, poorly fitted or top-dose-only effect, or another doubt; inactive means no such curve, though single readings can be large or run the other way.

CN(C)C(=O)Oc1cccc([N+](C)(C)C)c1	Pf growth 96h 4.15µM!, Pf growth 48h inconclusive
NC(=O)c1cccc(NC(=O)Nc2ccc(Cl)cc2)c1	CHX counter 19, Pf growth 96h inconclusive (no result: SARS PLP yeast)
C[C@@H]1CN([C@@H](C)CO)C(=O)c2cc(NC(=O)C3CC3)ccc2O[C@@H]1CN(C)Cc1ccc(Cl)c(Cl)c1	none (no result: NS1 inh, CHX counter, Pf growth 96h, Pf growth 48h, Shiga toxin inh)
Nc1nc(SCC(=O)c2c(N)n(C3CC3)c(=O)[nH]c2=O)n[nH]1	none (no result: NS1 inh, CHX counter, Shiga toxin inh)
Cc1c(C(=O)OC(C)C)[nH]c2c1C(=O)CC(C)(C)C2	CHX counter 11 (no result: Pf growth 96h)
COc1ccc(NC(=O)Nc2cc(C)ccc2OC)cc1	CHX counter 24
O=C(Nc1ccccc1)Nc1nnc(/C=C/c2ccccc2Cl)s1	none
Cc1cccc2nc(COc3ccc(Cl)c4cccnc34)cn12	CHX counter 32.5, Shiga toxin inh 102.1
CCn1nnc2cc(C(=O)NCCc3ccccc3F)ccc21	Shiga toxin inh 58
Cc1ccc(NC(=S)NCCc2ccccc2)nc1	CHX counter 25, Shiga toxin inh 76 (no result: NS1 inh)
CCc1csc(CNC(=O)C2CCC(=O)N(Cc3cccc(F)c3)C2)n1 (stereo unspecified)	none
CN(C)/C=C/C(=O)c1ccc(-c2ccc(Cl)cc2Cl)o1	none
COc1ccc(S(=O)(=O)NCC(c2ccc(C)cc2)N2CCN(C)CC2)cc1 (stereo unspecified)	none (no result: NS1 inh, CHX counter, Shiga toxin inh)
COc1ccc2cc(S(=O)(=O)N3CCCC3)ccc2c1	Pf growth 96h 6.6µM
COc1ccc(NC(=O)CCOc2ccc(C)cc2)c(OC)c1	none (no result: Shiga toxin inh)
COc1ccc(/C(O)=C2/C(=O)C(=O)N(Cc3cccnc3)C2c2ccco2)cc1OC (stereo unspecified)	none
O=C(Cn1cnc2ccccc2c1=O)NCCC(=O)Nc1ccc2c(c1)OCO2	none (no result: NS1 inh)
COc1cc2c(cc1OC)C(C(=O)Nc1ccc3c(c1)OCCO3)C1c3ccccc3CCN1C2=O (stereo unspecified)	Pf growth 96h 9.3µM
O=[N+]([O-])c1cc(S(=O)(=O)N2CCCC2)ccc1OCc1ccccc1	CHX counter 28.3
COCCN(C(=O)CSc1nnc(-c2ccccc2C)n1C)c1c(N)n(Cc2ccccc2)c(=O)[nH]c1=O	none
CC(OC(=O)CC1CCCC1)C(=O)Nc1ccc(Cl)cn1 (stereo unspecified)	none (no result: NS1 inh, CHX counter, Shiga toxin inh)
Cn1ncc2c1ncn1nc(COc3ccc4ccccc4c3)nc21	CHX counter 40, Pf growth 96h inconclusive
Cc1ccc(NC(=O)c2ccccc2N2C(=O)C3C4C=CC(C5CC45)C3C2=O)cc1C (stereo unspecified)	Pf growth 96h 9.28µM, Pf growth 48h inconclusive
CC(=O)c1ccc(N2CCN(C(=O)c3ccc(NC4=NC5CS(=O)(=O)CC5S4)cc3)CC2)cc1 (stereo unspecified)	Pf growth 96h inconclusive
Cc1ccc(S(=O)(=O)NCc2ccc(N3CCN(C(=O)OC(C)(C)C)CC3)cc2)cc1	Pf growth 96h 4.1µM, Pf growth 48h 13µM
CC(=O)N1C(=O)N(C)C2C1N(C)C(=O)N2C(C)=O (stereo unspecified)	Pf growth 96h inconclusive
COc1ccc(-c2ccc(C)cc2)cc1C1C2C=CCC(C)C2C(=O)N1Cc1ccccc1 (stereo unspecified)	none (no result: NS1 inh, Pf growth 96h, Pf growth 48h, SARS PLP yeast)
Cc1cccc2nc(CSc3nnnn3-c3ccccc3)cn12	none (no result: Pf growth 48h)
O=C(COc1ccc2ccccc2c1)N1CCCC1	CHX counter 39.8, Shiga toxin inh 78.9
CC(=O)O[C@H]1CC[C@H]2[C@@H]3CCC4=CC(=O)CCC4=C3C=C[C@]12C	Pf growth 96h inconclusive (no result: NS1 inh, CHX counter, SARS PLP yeast, Shiga toxin inh)
Cc1ccc(-c2csc(NC(=O)C[n+]3cc(-c4ccc(C)cc4)n4c3CCC4)n2)cc1	Pf growth 48h inconclusive
CCCCCc1cc(=O)oc2c(C(CCN3CCCC3)c3ccc4c(c3)OCO4)c(OC)cc(OC)c12 (stereo unspecified)	none (no result: NS1 inh, Pf growth 96h, Pf growth 48h, SARS PLP yeast)
COc1ccc(-n2c(=O)c3c4c(sc3n(CC(N)=O)c2=O)CCCCC4)cc1	Pf growth 48h inconclusive
Clc1nc2nc3n(c2nc1Cl)CCC3	none
N/C(Cc1cccc2ccccc12)=N\OC(=O)Cc1cccs1	CHX counter 49, Pf growth 48h inconclusive, Shiga toxin inh 62
O=C(C1CC1)N1CCc2cc(Br)cc(S(=O)(=O)NCCCN3CCCC3)c21	Pf growth 96h 9.3µM
CCC1Oc2ccc(C)cc2N(CC(=O)NCC2COc3ccccc3O2)C1=O (stereo unspecified)	Pf growth 96h inconclusive (no result: Pf growth 48h)
CCn1ncc(Br)c1C(=O)Nc1ccc(F)c([N+](=O)[O-])c1	none
COc1cccc(NC(=O)C(=O)c2cn(CC(=O)N3CCCC3)c3ccccc23)c1	CHX counter 17, Pf growth 96h 10µM, Shiga toxin inh 29
Cc1cc(Oc2nc3ccccn3c(=O)c2/C=C(\C#N)C(=O)NC2CCS(=O)(=O)C2)ccc1Cl (stereo unspecified)	Pf growth 96h inconclusive, Pf growth 48h inconclusive
Cc1cc(N(CCO)CCO)ccc1N=Nc1cc(F)ccc1F	CHX counter 40.7, Shiga toxin inh 117.8 (no result: NS1 inh)
CCCS(=O)(=O)N1CCc2ccc(NC(=O)c3ccccc3Cl)cc2C1	none (no result: Shiga toxin inh)
Cc1[nH]c2ccccc2c1N=Nc1ccc(F)cc1	CHX counter 18.9 (no result: NS1 inh)
O=C(c1ccc2c(c1)OCO2)N1CCCc2ccccc21	CHX counter 39.7, Shiga toxin inh 73.7 (no result: Pf growth 96h)
CCOC(=O)N1CCC(N(CCN(C)C)C(=S)Nc2cc(Cl)ccc2C)CC1	none (no result: NS1 inh)
Cc1ccc(NC(=O)CN(C)C(=O)c2cccnc2Nc2cccc(C(F)(F)F)c2)cc1	Pf growth 96h 9.28µM, Pf growth 48h inconclusive
O=C(NCCc1c[nH]c2ccccc12)OCCCCOC(=O)NCCc1c[nH]c2ccccc12	Pf growth 96h inconclusive, Pf growth 48h 10µM (no result: NS1 inh, CHX counter, Shiga toxin inh)
COc1ccccc1-c1cc2nc(C)c(CCC(=O)NCc3ccco3)c(C)n2n1	Pf growth 96h inconclusive, Pf growth 48h inconclusive
CCN1CCN(c2oc(/C=C/c3ccccc3)nc2C#N)CC1	CHX counter 42
Cc1ccc(-c2nc3ccccc3[nH]2)cc1NC(=S)NC(=O)c1ccccc1Br	Pf growth 48h inconclusive
CCC(C)Sc1ccc([C@@H]2[C@H]3C(=O)N(CC)C(=O)[C@H]3[C@]3(C(=O)OC)CCCCN23)cc1 (stereo partly specified)	Pf growth 96h 3.3µM, Pf growth 48h 2.6µM (no result: NS1 inh, CHX counter, Shiga toxin inh)
COc1cc(OC)cc(C(=O)Nc2cccc(C(C)=O)c2)c1	CHX counter 24.7, Pf growth 48h inconclusive, Shiga toxin inh 47.7
CCOC(=O)c1cc(C#N)c(SCc2cccc3ccccc23)nc1C	Pf growth 96h 9.3µM (no result: Pf growth 48h)
CC(=O)Nc1ccc2c(c1)ncn2-c1ccc(C)cc1	CHX counter 42.1, Pf growth 48h inconclusive, Shiga toxin inh 98.6
CC(NC(=O)CCc1nnc(CCCc2ccccc2)o1)c1ccccc1 (stereo unspecified)	CHX counter 29, Shiga toxin inh 94
COC(=O)C1CSC(C(=O)OC)N1C(=O)CN1CCN(c2ccc(OC)cc2)CC1 (stereo unspecified)	none (no result: NS1 inh)
COc1ccccc1CNC(=O)CCC1N=C2c3ccccc3N=C(SCC(=O)NCC3CCCO3)N2C1=O (stereo unspecified)	Pf growth 96h 4.1µM
COc1ccc(Cn2ccc(=O)c(Cc3c(Cl)cccc3Cl)c2C)cc1	Pf growth 96h inconclusive, Pf growth 48h inconclusive
